Results: the supplement of paper PMC3898565
Counter-ions that a name gives are not always drawn. ± gives the uncertainty stated by the source.

The compounds below were run on U87 (assay: cell viability relative to vehicle control; higher = less growth inhibition (less active)). Settings: 10 µM; 72 h.
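Further: viable cell number estimated from Alamar Blue fluorescence read at 560/90, part of a single-dose primary screen of an FDA-approved drug library.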

SMILES | cell viability [%]
C[C@H](N[C@@H](CCc1ccccc1)C(=O)O)C(=O)N1CCC[C@H]1C(=O)O | 98.3 ± 1.7
CCCCCCNC(=O)n1cc(F)c(=O)[nH]c1=O | 55.1 ± 2.6
O=C(O)Cc1ccccc1Nc1c(Cl)cccc1Cl | 105.9 ± 0.17
CC(=O)O[C@@]12CO[C@@H]1C[C@H](O)[C@@]1(C)C(=O)[C@H](O)C3=C(C)[C@@H](OC(=O)[C@H](O)[C@@H](NC(=O)OC(C)(C)C)c4ccccc4)C[C@@](O)([C@@H](OC(=O)c4ccccc4)[C@H]21)C3(C)C | 45.2 ± 1.5
COc1cc(C)c(Cc2cnc(N)nc2N)cc1OC | 100 ± 1.7
CC(C)(C#N)c1cc(Cn2cncn2)cc(C(C)(C)C#N)c1 | 109 ± 1.3
Cc1c(C(=O)NN2CCCCC2)nn(-c2ccc(Cl)cc2Cl)c1-c1ccc(I)cc1 | 106 ± 1.3
COc1cc(OC)c(C(=O)CCCN2CCCC2)c(OC)c1 [Buflomedil HCl] | 105 ± 2.7
NC(=O)N1c2ccccc2CC(=O)c2ccccc21 [Trileptal] | 102 ± 2.4
CCC(=O)NS(=O)(=O)c1ccc(-c2c(-c3ccccc3)noc2C)cc1 | 108.7 ± 0.37
CCN(CC)C(=O)C1(c2ccccc2)CC1CN (stereo not given) [Milnacipran] | 102 ± 1.5
O=C(O)c1cc(/N=N/c2ccc(S(=O)(=O)Nc3ccccn3)cc2)ccc1O | 102 ± 1.6
COc1ccc(CN2CCN(C(c3ccc(F)cc3)c3ccc(F)cc3)CC2)c(OC)c1OC | 69.3 ± 8.6
CNCCCC12CCC(c3ccccc31)c1ccccc12 [Maprotilline HCl] | 102 ± 1.5
CC(C)(C)C(O)/C=C/c1ccc2c(c1)OCO2 (stereo not given) [Stiripentol] | 105.6 ± 0.6
COc1ccnc(C[S+]([O-])c2nc3cc(OC(F)F)ccc3[nH]2)c1OC (stereo not given) | 125.2 ± 1.1
Cc1[nH]c(=O)c(C#N)cc1-c1ccncc1 | 109 ± 2.6
Oc1ccc(C2CNCCc3c2cc(O)c(O)c3Cl)cc1 (stereo not given) | 103 ± 2.8
CN1CCN(c2nc3cc(C(F)(F)F)ccc3n3cccc23)CC1 | 111 ± 2
NC(N)=Nc1nc(CSCC/C(N)=N/S(N)(=O)=O)cs1 | 98.4 ± 9.8

SMILES | cell viability [%]
COC1=C(OC)C(=O)C(CCCCCCCCCCO)=C(C)C1=O | 93.41 ± 0.38
CC(=O)NC[C@H]1CN(c2ccc(N3CCOCC3)c(F)c2)C(=O)O1 | 103 ± 1.8
OCCOCCN1CCN(C2=Nc3ccccc3Sc3ccccc32)CC1 | 99.6 ± 2.8
C[C@H]1[C@H](OC(=O)CCC(=O)O)O[C@@H]2O[C@@]3(C)CC[C@H]4[C@H](C)CC[C@@H]1[C@@]24OO3 | 98.9 ± 1.1
CC(C(O)c1ccc(O)cc1)N1CCC(Cc2ccccc2)CC1 (stereo not given) [Ifenprodil] | 99.5 ± 1.3
CN(C)CCCC1(c2ccc(F)cc2)OCc2cc(C#N)ccc21 (stereo not given) [Citalopram] | 102 ± 1.4
Cc1nc(=O)c2cc(CN(C)c3ccc(C(=O)N[C@@H](CCC(=O)O)C(=O)O)s3)ccc2[nH]1 | 85.4 ± 1.4
COC(=O)CCc1ccc(OCC(O)CNC(C)C)cc1 (stereo not given) | 128 ± 3
CC[C@H](C)C(=O)O[C@H]1CCC=C2C=C[C@H](C)[C@H](CC[C@@H]3C[C@@H](O)CC(=O)O3)[C@H]21 [mevastatin] | 89.1 ± 3.1
Clc1ccccc1C(c1ccccc1)(c1ccccc1)n1ccnc1 | 107.5 ± 0.99
CCOc1cc(CC(=O)N[C@@H](CC(C)C)c2ccccc2N2CCCCC2)ccc1C(=O)O | 105 ± 1.5
Cc1nc2ccccn2c(=O)c1CCN1CCC(C(=O)c2ccc(F)cc2)CC1 | 97.4 ± 1.5
Cn1c(NCCN(CCO)CCCc2ccc([N+](=O)[O-])cc2)cc(=O)n(C)c1=O | 102 ± 3.1
CN1CCc2cc(Cl)c(O)cc2[C@@H](c2ccccc2)C1 | 97.5 ± 6.3
Fc1ccc([C@@H]2CCNC[C@H]2COc2ccc3c(c2)OCO3)cc1 [Paroxetine] | 101 ± 1.2
OC[C@H]1O[C@@H](n2cnc3c(N[C@H]4CCC[C@@H]4O)ncnc32)[C@@H](O)C1O (stereo partly drawn) [Adenosine, N-(2-hydroxycyclopentyl)-, (1S-trans)- [CAS]] | 110.8 ± 0.42
C[N+]1(C)CCC(OC(=O)C(O)(c2ccccc2)C2CCCC2)C1 (stereo not given) [Glycopyrrolate] | 103 ± 1.1
Cc1cn([C@H]2C=C[C@@H](CO)O2)c(=O)[nH]c1=O | 105 ± 3
CCC1=C[C@H]2CN(C1)Cc1c([nH]c3ccccc13)[C@@](C(=O)OC)(c1cc3c(cc1OC)N(C)[C@H]1[C@@](O)(C(=O)OC)[C@H](OC(C)=O)[C@]4(CC)C=CCN5CC[C@]31[C@@H]54)C2 [Vinorelbine Bitatrate] | 18 ± 5
CC1=Nc2ccc(Cl)cc2S(=O)(=O)N1 | 101 ± 1.6
